This passage reports z-score and composite z-score results from PubChem BioAssay.

The nature of experiment [1]: resazurin metabolic signal in HepG2 cells – cell-based, resazurin fluorescence, 24 h, PK04 Diversity Set, profiling panel (AID 1172). Note: test concentration not given here. The settings on record: HepG2 viability, higher = more signal.
Experiment [2] in a line: budding yeast growth changes without added modifier – OD600, strain BY4716, 24 h, basal condition, primary screen (AID 1173). The settings on record: S. cerevisiae BY4716 growth, OD600, 24 h; higher = more signal, called active from +8 up or from −8 down.
Experiment [3] can be described thus: viability profiling in MM1S myeloma cells – cell-based, resazurin fluorescence, basal, 24 h, PK04 Diversity Set, profiling panel (AID 1174).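 Note: MM1S multiple myeloma cell line; test concentration not given here.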 The settings on record: higher = more signal, called active from +8 up or from −8 down.
The target of experiment [4] is Dihydroorotate dehydrogenase (quinone), mitochondrial (Plasmodium falciparum (isolate 3D7)) (UniProt Q08210). Description: inhibition of P. falciparum DHODH – biochemical, C-terminal His tag, absorbance 600 nm, primary screen (AID 1175).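 Note: recombinant parasite enzyme with a five histidine tag at its C terminus; test concentration not given here.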 The settings on record: PfDHODH enzyme, DCIP absorbance 600 nm; higher = more signal, called active from +8 up or from −8 down.
A short description of experiment [5]: inhibition of PAO1 biofilm formation – strain PAO1, LB-PBS medium, absorbance 600 nm, primary screen (AID 1176). Note: test concentration not given here. The settings on record: P. aeruginosa PAO1 growth/biofilm, A600, 12 h; higher = more signal.
Experiment [6] in a line: growth modulation of vineyard yeast isolate – strain RM11-1a, OD600, basal, 24 h, primary screen (AID 1177).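 Note: cultures grown under basal conditions with no added stressor; test concentration not given here.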 The settings on record: S. cerevisiae RM11-1a growth, OD600, 24 h; higher = more signal, called active from +8 up or from −8 down.
Experiment [7] can be described thus: growth of efflux-deficient E. coli DRC39 – strain DRC39, OD650, 24 h, E. coli filamentation inducers, primary screen (AID 1178).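 Note: growth measured as culture turbidity by optical density at 650 nm; test concentration not given here.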 The settings on record: E. coli DRC39 acrAB, higher = more signal, called active from +8 up or from −8 down.
Experiment [8] is described as follows: growth of efflux-deficient E. coli DRC39 – strain DRC39, OD650, 48 h, E. coli filamentation inducers, primary screen (AID 1179).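 Note: screen aims at cell division blockers that make cells filament.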 The settings on record: E. coli DRC39 delta-acrAB growth, higher = more signal, called active from +8 up or from −8 down.
Experiment [9] can be described thus: viability profiling in RPMI8226 myeloma cells – cell-based, resazurin fluorescence, basal, 24 h, PK04 Diversity Set, profiling panel (AID 1180).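 Note: RPMI8826 multiple myeloma cell line at 5000 cells per well; test concentration not given here.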 The settings on record: higher = more signal.
In experiment [10] the target is E3 ubiquitin-protein ligase XIAP (Homo sapiens) (UniProt P98170). Description: small molecules binding XIAP protein – biophysical, small-molecule microarray, fluorescence 635 nm, primary screen (AID 1181).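 Note: score merges 667 nm emission and signal to noise over triplicate slides.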 The settings on record: higher = more signal.

Active and inactive are the calls of the source. Unless noted, the rule behind the calls is not given here.

Sequence of E3 ubiquitin-protein ligase XIAP (Homo sapiens) (P98170 whole entry, looked up): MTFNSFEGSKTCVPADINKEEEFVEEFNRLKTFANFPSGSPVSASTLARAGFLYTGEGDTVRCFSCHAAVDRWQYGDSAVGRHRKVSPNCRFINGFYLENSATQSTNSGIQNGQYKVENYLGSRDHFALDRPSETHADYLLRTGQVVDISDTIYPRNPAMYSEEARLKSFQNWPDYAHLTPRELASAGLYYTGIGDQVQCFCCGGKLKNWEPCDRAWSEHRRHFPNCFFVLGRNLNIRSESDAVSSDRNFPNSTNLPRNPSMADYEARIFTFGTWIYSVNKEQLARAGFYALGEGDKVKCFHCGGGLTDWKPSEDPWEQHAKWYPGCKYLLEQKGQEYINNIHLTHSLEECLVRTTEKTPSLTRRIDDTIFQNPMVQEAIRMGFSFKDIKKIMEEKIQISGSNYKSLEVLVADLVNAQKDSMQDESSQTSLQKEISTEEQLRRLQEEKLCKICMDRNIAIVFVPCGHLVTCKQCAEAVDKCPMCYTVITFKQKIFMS
Sequence of Dihydroorotate dehydrogenase (quinone), mitochondrial (Plasmodium falciparum (isolate 3D7)) (Q08210 whole entry, looked up): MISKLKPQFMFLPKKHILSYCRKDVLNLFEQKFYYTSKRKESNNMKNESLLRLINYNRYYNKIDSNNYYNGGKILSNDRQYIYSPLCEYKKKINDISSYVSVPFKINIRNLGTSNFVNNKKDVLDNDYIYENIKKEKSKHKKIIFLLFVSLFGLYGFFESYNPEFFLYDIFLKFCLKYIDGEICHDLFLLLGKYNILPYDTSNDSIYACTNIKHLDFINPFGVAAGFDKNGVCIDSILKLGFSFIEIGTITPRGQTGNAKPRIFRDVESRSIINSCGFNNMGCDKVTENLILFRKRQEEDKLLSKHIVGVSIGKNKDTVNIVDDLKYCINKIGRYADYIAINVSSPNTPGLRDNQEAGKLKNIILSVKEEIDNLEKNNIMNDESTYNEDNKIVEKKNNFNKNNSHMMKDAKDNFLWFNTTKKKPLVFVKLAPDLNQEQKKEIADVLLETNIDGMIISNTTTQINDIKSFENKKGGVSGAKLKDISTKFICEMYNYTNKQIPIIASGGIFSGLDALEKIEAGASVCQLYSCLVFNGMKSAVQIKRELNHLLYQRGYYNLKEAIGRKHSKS

Regarding `CCOC(=O)C[C@H]1[C@H](OC(=O)c2ccc(-c3ccccc3)cc2)[C@@H](NC(=O)CC(C)C)c2cc(OCCCO)ccc2N1C(=O)Cc1ccc(OC)cc1`, the z-score in [1] was -0.378; in experiment [2] it was 0.605 (inactive); in [3], -0.38 (inactive); in [5], 0.35 (inactive); in experiment [6], -0.154 (inactive); in experiment [7], -0.181 (inactive). Moreover, the z-score is -0.12 (inactive) in experiment [8] and -0.306 in experiment [9]. The composite z-score in experiment [4] was 0.423 (inactive); in experiment [10], -0.274.
For the compound `C=C(/C(=C/C[C@@H](OC(C)=O)c1ccccc1OCCO)c1cc(C(=O)OC)ccc1OC)C(C)C`, the z-score in experiment [1] is 0.862; in experiment [2], -1.18 (inactive); in [3] it was -0.296 (inactive); in [5], 0.0478 (inactive); in experiment [6], 0.508 (inactive); in experiment [7], 1.62 (inactive). The z-score in experiment [8] was 1.04 (inactive); in [9], 0.676. In addition, the results for the composite z-score in experiment [4] and in experiment [10] were -1.22 (inactive) and -0.323, respectively.
Consider `CO[C@H]1O[C@H](CO)[C@@H](OC(=O)Nc2ccccc2)[C@@H]2OC(=O)[C@H](Cc3ccccc3)C/C=C/C[C@@H](Cc3ccccc3)C(=O)O[C@@H]12`, for which the z-score in [1] was -1.41; in [2] it was 0.411 (inactive); in experiment [3], -3.52 (inactive); in experiment [5] it was 0.385 (inactive); in experiment [6], 0.887 (inactive); in experiment [7] it was 1.04 (inactive). Moreover, the z-score in [8] was 1.99 (inactive); in experiment [9] it was -2.26. The composite z-score was -1.69 (inactive) in [4] and 0.288 in [10].
`C=C(CCCC)C(=O)CC[C@H](OC(=O)c1cccnc1)c1ccc(CO)o1`: the z-score in experiment [1] was -0.476; in experiment [2] it was -1.58 (inactive); in experiment [3], -0.464 (inactive); in experiment [5], 1.45 (inactive); in [6], -0.497 (inactive); in experiment [7], -0.47 (inactive). The z-score is -0.34 (inactive) in [8] and -0.643 in experiment [9]. Moreover, the composite z-score is -0.826 (inactive) in [4] and 0.0343 in [10].
On to `COC(=O)[C@@H]1N=C(c2ccc(OCCCO)cc2)O[C@@H]1c1ccccc1CN=[N+]=[N-]`, for which the z-score is 1.25 in [1]; -1.46 (inactive) in experiment [2]; 0.55 (inactive) in experiment [3]; -0.636 (inactive) in experiment [5]; 0.657 (inactive) in [6]; 0.0547 (inactive) in experiment [7]. For the same compound, the figures for the z-score in experiment [8] and in experiment [9] were 0.396 (inactive) and 0.11, respectively. Besides, the results for the composite z-score in experiment [4] and in experiment [10] were -0.487 (inactive) and 0.279, respectively.
Consider `COC(=O)[C@@]1(CCS(=O)(=O)c2ccccc2)N=C(c2ccc(OCCCO)cc2)O[C@H]1c1ccccc1N=[N+]=[N-]`, for which the z-score in experiment [1] was -0.705; in experiment [2], 0.905 (inactive); in [3], -2.87 (inactive); in experiment [5], 0.246 (inactive); in [6] it was 1.09 (inactive); in [7], 0.399 (inactive). Besides, the values for the z-score in [8] and in experiment [9] were -1.12 (inactive) and -1.64, respectively. Moreover, the composite z-score in [4] is -0.279 (inactive); in experiment [10] it was -0.0374.
For `NCCCC[C@@H]1NC(=O)[C@H]2C[C@@H](C(=O)O)[C@@H](c3cccc(OCCO)c3)N2C1=O`, the z-score is -0.578 in experiment [1]; -0.0349 (inactive) in experiment [2]; 0.152 (inactive) in [3]; 0.628 (inactive) in experiment [5]; 1.08 (inactive) in experiment [6]; 0.191 (inactive) in experiment [7]. Besides, the values for the z-score in [8] and in [9] were -0.28 (inactive) and -0.438, respectively. The composite z-score was -6.64 (inactive) in experiment [4] and 0.201 in [10].
With `COC(=O)Cn1c(C(=O)N(C)C)cc2c1C[C@H]1CN(C(=O)c3ccccc3)[C@@](Cc3ccc(OC)cc3)(C(=O)OC)[C@@H]21`, the z-score in [1] is -0.708; in [2], 1.15 (inactive); in experiment [3] it was -0.667 (inactive); in experiment [5], -0.0424 (inactive); in experiment [6] it was 0.555 (inactive); in [7], -0.552 (inactive). The z-score is -0.263 (inactive) in experiment [8] and -0.876 in experiment [9]. Further, the composite z-score was 0.072 (inactive) in experiment [4] and -0.158 in experiment [10].
As to `CCCC[C@H]1OB(O)C[C@H]2C1=C(COC)C[C@H]1C(=O)C=CC(=O)[C@H]12`, the z-score in [1] was -0.796; in [2], -3.96 (inactive); in [3] it was -0.203 (inactive); in [5] it was 1.52 (inactive); in experiment [6] it was 0.0887 (inactive); in experiment [7] it was 1.13 (inactive). Besides, the z-score in [8] is 0.756 (inactive); in experiment [9] it was -0.0072. For the same compound, the composite z-score is -2.14 (inactive) in experiment [4] and -0.0238 in [10].
For the compound `CCc1cccc(NC(=O)O[C@H]2[C@H](OC(=O)Nc3ccc4c(c3)OCO4)[C@H](OC(=O)Nc3ccc4c(c3)OCO4)[C@@H](OC)O[C@@H]2CO)c1`, the z-score was -0.585 in experiment [1]; 0.613 (inactive) in experiment [2]; -1.44 (inactive) in experiment [3]; 0.317 (inactive) in experiment [5]; 1.97 (inactive) in experiment [6]; 1.65 (inactive) in [7]. Also, the figures for the z-score in [8] and in [9] were 0.853 (inactive) and -1.47, respectively. Further, the composite z-score in [4] is -1.12 (inactive); in experiment [10], -0.184.
`COC(=O)[C@@]1(Cc2ccccc2)[C@@H]2[C@@H](CC(=O)[C@H]2CC(=O)C(=O)N(C)C)CN1C(=O)c1ccccc1`: the z-score in [1] was 0.166; in [2], 1.55 (inactive); in [3], -1.18 (inactive); in [5] it was 0.535 (inactive); in [6], 1.02 (inactive); in [7], -0.49 (inactive). In addition, the z-score in [8] is -0.0021 (inactive); in experiment [9], -0.0757. Besides, the values for the composite z-score in [4] and in experiment [10] were 0.823 (inactive) and 0.0464, respectively.
